Hit rate of the full screen: of about 5,500 compounds, about 2,000 (36%) were called active. Roughly 18% stayed inconclusive and do not appear here. Cut-off read from the data, not from the text of the source: active = normalized growth mostly below about 0.91 (no sharp cut-off); inconclusive = no clear call, values can overlap the other calls; inactive = mostly above about 0.92. Some of the results follow.
Experiment: chemical genetic growth profiling, strain panel (AID 1159580);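 note: tested at 20 µM; growth read once vehicle control cultures reached saturation at 30 °C; 1 = growth at the plate median or of vehicle wells; lower values mean less growth of the strain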
Settings: S. cerevisiae deletion strains, growth OD

Measured: normalized growth

CC(=O)O[C@H]1CCC2(C)C3=C(CCC2C1(C)C)[C@@]1(C)CC[C@@H](C(C)CCC=C(C)C)[C@]1(C)CC3 (some centres not stated)
inactive: locus YAL021C, strain ccr4, active compounds read low 1.02 | locus YAL026C, strain drs2, active compounds read low 1.03 | locus YAL030W, strain snc1, active compounds read low 1.03 | locus YBL061C, strain skt5, active compounds read low 1.04 | locus YBR009C, strain hhf1, active compounds read low 1.03 | locus YBR021W, strain FUR4, active compounds read low 0.912 | locus YBR023C, strain chs3, active compounds read low 1.03 | locus YBR171W, strain sec66, active compounds read low 1.05 | locus YBR229C, strain ROT2, active compounds read low 1.04 | locus YBR231C, strain swc5, active compounds read low 1.04 | locus YBR279W, strain paf1, active compounds read low 1.02 | locus YCL011C, strain gbp2, active compounds read low 1.04 | locus YCL016C, strain dcc1, active compounds read low 1.03 | locus YCL029C, strain bik1, active compounds read low 1.01 | locus YCL061C, strain MRC1, active compounds read low 1.04 | locus YCL069W, strain vba3, active compounds read low 1.03 | locus YCR088W, strain abp1, active compounds read low 1.03 | locus YDL005C, strain med2, active compounds read low 1.03 | locus YDL035C, strain GPR1, active compounds read low 0.911 | locus YDL040C, strain nat1, active compounds read low 1.03 | locus YDL074C, strain BRE1, active compounds read low 0.973 | locus YDL101C, strain DUN1, active compounds read low 1.02 | locus YDL185W, strain tfp1, active compounds read low 1.05 | locus YDL192W, strain arf1, active compounds read low 1.03 | locus YDR001C, strain nth1, active compounds read low 1.03 | locus YDR069C, strain doa4, active compounds read low 1.03 | locus YDR101C, strain arx1, active compounds read low 1.02 | locus YDR137W, strain rgp1, active compounds read low 1.02 | locus YDR150W, strain NUM1, active compounds read low 1.05 | locus YDR159W, strain sac3, active compounds read low 1.07 | locus YDR162C, strain NBP2, active compounds read low 1.01 | locus YDR195W, strain ref2 1.03 | locus YDR297W, strain sur2, active compounds read low 1.03 | locus YDR318W, strain mcm21, active compounds read low 1.02 | locus YDR334W, strain swr1, active compounds read low 1.04 | locus YDR335W, strain msn5, active compounds read low 1.02 | locus YDR388W, active compounds read low 1.06 | locus YDR392W, strain spt3, active compounds read low 1.04 | locus YDR502C, strain sam2, active compounds read low 1.01 | locus YEL003W, strain gim4, active compounds read low 1.02 | locus YEL037C, strain rad23, active compounds read low 1.02 | locus YEL061C, strain CIN8 (second series), active compounds read low 1.03 | locus YEL061C, strain CIN8, active compounds read low 1.04 | locus YER015W, strain faa2, active compounds read low 1.03 | locus YER016W, strain bim1, active compounds read low 1.04 | locus YER110C, active compounds read low 1.06 | locus YER111C, strain swi4, active compounds read low 1.04 | locus YER155C, strain BEM2 (second series), active compounds read low 1.04 | locus YER155C, strain BEM2, active compounds read low 1.03 | locus YER167W, strain BCK2, active compounds read low 1.03 | locus YFR010W, strain ubp6, active compounds read low 1.03 | locus YGL078C, strain dbp3, active compounds read low 0.932 | locus YGL086W, strain mad1, active compounds read low 1.02 | locus YGL167C, strain pmr1, active compounds read low 1.04 | locus YGL173C, strain kem1, active compounds read low 1.02 | locus YGL227W, strain vid30, active compounds read low 1.03 | locus YGL240W, strain doc1, active compounds read low 1.03 | locus YGL248W, strain PDE1, active compounds read low 1 | locus YGL253W, strain hxk2, active compounds read low 1.02 | locus YGR078C, strain PAC10, active compounds read low 1 | locus YGR135W, strain pre9, active compounds read low 1 | locus YGR229C, strain SMI1, active compounds read low 0.963 | locus YGR252W, strain gcn5, active compounds read low 0.884 | locus YHR013C, strain ard1, active compounds read low 1.08 | locus YHR027C, strain rpn1, active compounds read low 1.02 | locus YHR079C, strain IRE1 (second series), active compounds read low 1.06 | locus YHR094C, strain hxt1, active compounds read low 1.06 | locus YHR129C, strain ARP1, active compounds read low 1.04 | locus YHR142W, strain chs7, active compounds read low 1.04 | locus YHR200W, strain rpn10, active compounds read low 1.03 | locus YIL066C, strain RNR3, active compounds read low 1.02 | locus YIL073C, strain SPO22, active compounds read low 1.06 | locus YIL125W, strain kgd1, active compounds read low 1.01 | locus YJL092W, strain hpr5, active compounds read low 1.03 | locus YJL095W, strain BCK1 (second series), active compounds read low 1.03 | locus YJL095W, strain BCK1, active compounds read low 1.03 | locus YJL115W, strain asf1, active compounds read low 1.04 | locus YJL129C, strain trk1, active compounds read low 1.07 | locus YJL134W, strain LCB3, active compounds read low 1.04 | locus YJL154C, strain vps35, active compounds read low 1.03 | locus YJL164C, strain tpk1, active compounds read low 1.02 | locus YJL166W, strain qcr8, active compounds read low 1.03 | locus YJL168C, strain set2, active compounds read low 1.06 | locus YJL187C, strain SWE1 (second series), active compounds read low 0.989 | locus YJL187C, strain SWE1, active compounds read low 1.01 | locus YJR043C, strain POL32, active compounds read low 0.941 | locus YJR075W, strain HOC1, active compounds read low 1.04 | locus YKL068W, active compounds read low 1.04 | locus YKL085W, strain MDH1 (second series), active compounds read low 1.03 | locus YKL085W, strain MDH1, active compounds read low 1.03 | locus YKL160W, strain elf1, active compounds read low 1.02 | locus YKR001C, strain vps1, active compounds read low 0.997 | locus YKR026C, strain gcn3, active compounds read low 1.04 | locus YKR091W, strain srl3, active compounds read low 1.03 | locus YLL001W, strain dnm1, active compounds read low 1.03 | locus YLL026W, active compounds read low 1.02 | locus YLL041C, strain sdh2, active compounds read low 1.05 | locus YLR027C, strain aat2, active compounds read low 1.04 | locus YLR039C, strain RIC1, active compounds read low 1.08 | locus YLR058C, strain SHM2, active compounds read low 1.01 | locus YLR102C, strain apc9, active compounds read low 1.05 | locus YLR221C, strain rsa3, active compounds read low 1.03 | locus YLR258W, strain gsy2, active compounds read low 1.04 | locus YLR262C, strain YPT6 (second series), active compounds read low 1.02 | locus YLR262C, strain YPT6, active compounds read low 0.994 | locus YLR268W, strain sec22, active compounds read low 1.02 | locus YLR320W, strain mms22, active compounds read low 1.05 | locus YLR330W, strain CHS5, active compounds read low 1.03 | locus YLR342W, strain FKS1 (second series), active compounds read low 0.953 | locus YLR342W, strain FKS1, active compounds read low 1.04 | locus YLR357W, strain rsc2, active compounds read low 1.04 | locus YLR370C, strain arc18, active compounds read low 1.02 | locus YLR384C, strain iki3, active compounds read low 1.05 | locus YLR418C, strain cdc73, active compounds read low 1.09 | locus YML016C, strain PPZ1, active compounds read low 1.05 | locus YML032C, strain rad52, active compounds read low 0.994 | locus YML120C, strain ndi1, active compounds read low 1.03 | locus YML124C, strain tub3, active compounds read low 1.06 | locus YMR058W, strain fet3, active compounds read low 1.03 | locus YMR078C, strain ctf18, active compounds read low 1.08 | locus YMR125W, strain sto1, active compounds read low 1.03 | locus YMR129W, active compounds read low 1.03 | locus YMR205C, strain PFK2, active compounds read low 1.04 | locus YMR223W, strain ubp8, active compounds read low 1.01 | locus YMR231W, strain pep5, active compounds read low 1 | locus YMR307W, strain GAS1, active compounds read low 0.972 | locus YNL067W, strain RPL9B, active compounds read low 0.969 | locus YNL071W, strain lat1, active compounds read low 1.03 | locus YNL209W, strain ssb2, active compounds read low 1.04 | locus YNL233W, strain BNI4, active compounds read low 1.04 | locus YNL248C, strain rpa49, active compounds read low 1.02 | locus YNL250W, strain rad50, active compounds read low 1.04 | locus YNL271C, strain bni1, active compounds read low 1.05 | locus YNL298W, strain CLA4, active compounds read low 0.986 | locus YNL307C, strain MCK1, active compounds read low 1.07 | locus YNL322C, strain KRE1 (second series), active compounds read low 1.03 | locus YNR049C, strain mso1, active compounds read low 1.03 | locus YNR052C, strain pop2, active compounds read low 0.99 | locus YOL012C, strain htz1 1.57 | locus YOL147C, strain pex11, active compounds read low 1.05 | locus YOR001W, strain rrp6, active compounds read low 1.01 | locus YOR061W, strain CKA2, active compounds read low 0.996 | locus YOR069W, strain VPS5, active compounds read low 1.03 | locus YOR070C, strain gyp1, active compounds read low 1.01 | locus YOR080W, strain dia2, active compounds read low 1.02 | locus YOR083W, strain WHI5, active compounds read low 1.01 | locus YOR106W, strain vam3, active compounds read low 1 | locus YOR136W, strain idh2, active compounds read low 1.04 | locus YOR144C, strain elg1, active compounds read low 1.04 | locus YOR184W, strain ser1, active compounds read low 0.926 | locus YOR265W, strain rbl2, active compounds read low 1.03 | locus YOR270C, strain vph1, active compounds read low 0.999 | locus YOR290C, strain snf2, active compounds read low 1.02 | locus YOR316C, strain cot1, active compounds read low 1.06 | locus YPL051W, strain arl3, active compounds read low 1.01 | locus YPL078C, strain atp4, active compounds read low 1.02 | locus YPL106C, strain sse1, active compounds read low 1.09 | locus YPL240C, strain hsp82, active compounds read low 1.03 | locus YPL241C, strain CIN2, active compounds read low 1.05 | locus YPR119W, strain clb2, active compounds read low 1.06 | locus YPR141C, strain kar3, active compounds read low 1.08 | locus YPR163C, strain tif3, active compounds read low 1.04 | locus YPR167C, strain met16, active compounds read low 1.03 | strain wtn01, active compounds read low 0.997
active: locus YIR030C, strain dcg1, active compounds read low 1.08 [resistant] | locus YKL009W, strain mrt4, active compounds read low 0.846 | locus YLR371W, strain rom2, active compounds read low 1.1 [resistant]
